Our source for the inhibition (viability loss, TRAIL sensitization) values is PubChem BioAssay AID624354 (Sanford-Burnham Center for Chemical Genomics, 2012).

Screen size: about 360,000 compounds; about 3,800 (1.1%) were called active. The sample holds actives, similar compounds and a random draw of the others, so the mix is not that of the screen.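 How the source made its calls: active means compounds causing at least 50% loss of cell viability in the single-dose screen, relative to plate controls; inactive means the rest.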

This experiment can be described thus: TRAIL-exposed caspase-8 expressing cell killing – NB7+C8 cells, ATPlite luminescence, TRAIL sensitizer project, primary screen (AID 624354). The conditions noted are these: at 10 µM, stronger effect = higher value. (In general: Cellular ATP, detected with luciferase, serves as a proxy for viable cell number.)
As for `CSCCC(NS(=O)(=O)c1ccccc1F)C(=O)N1CC=C(c2ccccc2)CC1` (stereo not drawn), the inhibition (viability loss, TRAIL sensitization) is 15.4% (inactive).
Regarding `COc1ccc(/C=N/NC(=O)C(C)N(c2ccc(OC)cc2)S(C)(=O)=O)cc1` (stereo not drawn), the inhibition (viability loss, TRAIL sensitization) was -5.4% (inactive).
The result for `O=C(C(=O)N1CCC(c2ccccc2)CC1)c1ccccc1` reads -9.02% (inactive); that for `COc1ccc(-c2nc(-c3ccccc3)no2)c(OC)c1`, 83% (active); that for `COC(=O)c1cccc(C(=O)N2CCCC(Nc3ccc4c(c3)OCCO4)C2)c1` (stereo not drawn), -3.93% (inactive).
The result for `Cc1ccc(NC(=O)CSCC(=O)N2CCOCC2)cc1` reads -10.5% (inactive).
The result for `Cc1ccccc1C1CC(c2cccs2)=NN1S(C)(=O)=O` (stereo not drawn) reads 1.64% (inactive).
`CCc1ccc(-c2cc(C(=O)NN3CCN(C)CC3)c3ccccc3n2)cc1`: the inhibition (viability loss, TRAIL sensitization) is 58.3% (active).
`Cc1cc(Br)cn2c(Cc3ccccc3C(F)(F)F)c(-c3ccc(Cl)cc3)nc12`: the inhibition (viability loss, TRAIL sensitization) is 22.1% (inactive).
Turning to `CC(=O)Nc1cccc(C(=O)OCC(=O)NCc2cc(C)c(O)c(C)c2)c1`, the inhibition (viability loss, TRAIL sensitization) is -2.97% (inactive).
The result for `CC(C)CCNC(=O)c1ccc2c(Cl)c3c(nc2c1)CCC3` reads 63.8% (active); that for `COc1ccc(OC)c(/C=N/NC(=O)c2ccc[n+](CC(=O)c3ccccc3)c2)c1`, -13.4% (inactive); that for `CNC(=O)/C(=C\C=C\c1ccccc1)NC(=O)c1ccc([N+](=O)[O-])cc1`, -5.87% (inactive).
With `CCC(=O)Nc1ccc(S(=O)(=O)Nc2c(NC)c3ccccc3oc2=O)cc1`, the inhibition (viability loss, TRAIL sensitization) was 1.26% (inactive).
For `CCC(=O)Nc1nnc(S(=O)(=O)N2CCCc3ccccc32)s1`, the inhibition (viability loss, TRAIL sensitization) is 18.7% (inactive).
Take `CN(C)c1nc(N)nc(CSc2nnnn2-c2cccc3ccccc23)n1`: the inhibition (viability loss, TRAIL sensitization) was 40.6% (inactive).
`COc1cc(C(=O)N2CCOC23CCN(Cc2ccccc2)CC3)cc(OC)c1OC`: the inhibition (viability loss, TRAIL sensitization) was -0.803% (inactive).
With `CNC(=S)N1CCC(NC(=O)C(Cc2ccc(F)cc2)NC(C)=O)CC1` (stereo not drawn), the inhibition (viability loss, TRAIL sensitization) was -1.63% (inactive).
The result for `Cc1cc(OC(=O)c2ccccc2Cl)ccc1N1C(=O)CCC1=O` reads 7.7% (inactive).
The result for `O=C1/C(=C\c2ccc([N+](=O)[O-])cc2)CS(=O)(=O)C/C1=C/c1ccc([N+](=O)[O-])cc1` reads 91.8% (active); that for `Cc1ccccc1C(=O)NNC(=O)CN1C(=O)c2ccccc2C1=O`, -2.34% (inactive).
The result for `Cc1cc(C)cc(NC(=O)CSc2ccccc2)c1` reads -3.71% (inactive); that for `N#Cc1ccc(CN2CCN(CC(=O)Nc3ccccc3C(=O)NC3CC3)CC2)cc1`, -1.82% (inactive).
As to `Cc1ccc(-c2ccc(=O)n(CC(=O)NCCCN3CCCCC3)n2)cc1`, the inhibition (viability loss, TRAIL sensitization) is 16% (inactive).
`Cc1c(O)c(C)c2c(c1O)C(=O)C[C@@H](c1ccccc1)O2`: the inhibition (viability loss, TRAIL sensitization) was 18.2% (inactive).
Regarding `CN1CC(c2ccccc2)C2(COc3ccccc3C2=O)C12C(=O)Nc1ccccc12` (stereo not drawn), the inhibition (viability loss, TRAIL sensitization) is 1.61% (inactive).
As to `CC1CN(S(=O)(=O)c2ccccc2)C(C)CN1S(=O)(=O)c1ccccc1` (stereo not drawn), the inhibition (viability loss, TRAIL sensitization) was 7.64% (inactive).
Consider `COc1ccc(S(=O)(=O)N2CN(CCc3ccc(OC)c(OC)c3)c3nc4ccccc4nc32)cc1`, for which the inhibition (viability loss, TRAIL sensitization) was 5.09% (inactive).
The result for `Cc1nn(-c2ccccc2)c(Cl)c1/C=N/NC(=O)c1nn(C)cc1[N+](=O)[O-]` reads 54.6% (active); that for `Cc1cc(C)nc(NC(=O)/C=C/c2ccc(Cl)cc2)n1`, 2.95% (inactive); that for `CCOC(=O)c1c(NC(=O)COC(=O)c2ccc(S(=O)(=O)C(F)F)cc2)sc(C(=O)N(C)C)c1C`, -18.3% (inactive).
With `O=C(CCl)N(Cc1cccc([N+](=O)[O-])c1)c1cccc(Cl)c1`, the inhibition (viability loss, TRAIL sensitization) was 92.3% (active).
The result for `Nc1c(-c2cccc(Cl)c2)cnn1-c1cccc([N+](=O)[O-])c1` reads -1.5% (inactive).
`COc1cccc(C(=O)Nc2ccc(N3CCCC3)cc2)c1`: the inhibition (viability loss, TRAIL sensitization) was 46.7% (active).
The result for `COc1ccccc1NS(=O)(=O)N(C)C` reads -12.4% (inactive); that for `COc1cc(Nc2nc3ccc(Cl)cc3n3cnnc23)cc(OC)c1OC`, 6.53% (inactive).
The result for `Cc1csc(NC(=O)CSc2ccc(-c3ccc(F)cc3)nn2)n1` reads -13.9% (inactive).
The result for `COc1ccc(-c2cc3ccc(OCc4nn[nH]n4)cc3oc2=O)cc1` reads 56.7% (active); that for `CCC1(C)Cc2c(sc3nnn(CC(=O)Nc4ccc(Cl)cc4)c(=O)c23)CO1` (stereo not drawn), -1.52% (inactive); that for `COc1ccc(CC(N)c2csc(NC(=O)Nc3ccc(C(C)C)cc3)n2)cc1` (stereo not drawn), 92.1% (active).
On to `C[C@@H]1CC2=C(C(=O)OC(C)(C)O2)[C@@H](C2CC2)O1`, for which the inhibition (viability loss, TRAIL sensitization) was -8.67% (inactive).
The result for `Cc1[nH]n(-c2ccccc2)c(=O)c1/C=N/NC(=O)c1ccoc1C` reads 53.8% (active).
In the case of `CS(=O)(=O)N(Cc1ccc(Cl)cc1)c1ccc(C(=O)NCCSCc2ccco2)cc1`, the inhibition (viability loss, TRAIL sensitization) is -4.92% (inactive).
Regarding `C=CCN(CC=C)C(=O)CN1C(=O)c2ccccc2C1=O`, the inhibition (viability loss, TRAIL sensitization) was 36.5% (inactive).
The result for `O=C(c1ccc(F)cc1)n1c(=S)nc2ccccn21` reads 83% (active); that for `Cc1cccc(N(Cc2ccccc2)C(=O)c2cc(S(=O)(=O)N3CCOCC3)ccc2F)c1`, 19.9% (inactive).
The result for `COCCN(C(=O)CCC(=O)Nc1ccccn1)C(C(=O)NCCC(C)C)c1ccc(OC)cc1` (stereo not drawn) reads -1.74% (inactive); that for `Cc1ccc2nc(-c3ccncc3)cc(C(=O)Nc3ccc(OC(F)F)cc3)c2c1`, 14.5% (inactive); that for `COc1ccc(COC[C@H](CC(C)C)N2CCN(C(=O)c3cccc(C(F)(F)F)c3)CCC2=O)cc1`, -6.73% (inactive).
For the compound `O=C(Nc1ccc2c(c1)OCCO2)C(C1CC1)N1CCC(Cc2ccccc2)CC1` (stereo not drawn), the inhibition (viability loss, TRAIL sensitization) is 1.75% (inactive).
Regarding `Cc1ccc(C(=O)NC(C)C(c2cccs2)N2CCOCC2)cc1C` (stereo not drawn), the inhibition (viability loss, TRAIL sensitization) was -23.4% (inactive).
The result for `COc1ccc(CCN2CNc3c(c(=O)n(C)c(=O)n3C)C2)cc1OC` reads 7.29% (inactive); that for `COc1ccc(CCNc2cc(N3CCN(C(=O)c4ccccc4OC)CC3)ccc2[N+](=O)[O-])cc1OC`, 39.3% (inactive); that for `CCOc1cccc(/C=C/c2ccc3ccccc3n2)c1OC(C)=O`, 47.3% (inactive).
The result for `CCOC(=O)c1c(C)[nH]c2c1-c1ccccc1C(=O)C2=O` reads 94% (active); that for `CCOc1cc(N2CCOCC2)c(OCC)cc1NC(=O)C1=NN(c2cccc(C)c2)C(=O)CC1`, 3.1% (inactive).
The result for `COc1ccc(COC(=O)c2n[nH]c3ccccc23)cc1F` reads -10.3% (inactive); that for `CC1(C(=O)NS(=O)(=O)Cc2cccc(Cl)c2)CCN1C(=O)Cc1ccc(Cl)cc1Cl` (stereo not drawn), -0.832% (inactive).
